Reference: the supplement of paper PMC10849652
Targets with a hit are over-represented here; the source holds about 7,900 in all. About 0.6% of all pairs of compound and target were hits. Values without a mark were called inactive.

How the values were obtained:
Assay in all cases: log2 fold change, soluble protein after heating vs DMSO (PISA); higher = thermal stabilisation; K562 cells, 10 uM, 30 min; active = over 0.2 and 3.5 SD of the protein, either way, in both replicates (recomputed)
[1] = compound: CC1=C(C=C(C=C1)NC(=O)C2=CC(=CC=C2)C(C)(C)C#N)NC3=CC4=C(C=C3)N=CN(C4=O)C
Method in brief: (§1)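 K562 cells at 2×10^6 cells/mL were treated with 10 μM compound for 30 min. Aliquots were heated for 3 min across 48°C-58°C, pooled, and extracted in PBS with 0.5% NP-40 at 4°C; soluble protein was the supernatant after 21,000xg for 90 min. Soluble protein was quantified by TMTpro 16plex LC-MS/MS with channel sums equalised, and reported as log2 fold change in thermal stability against DMSO controls, with values from duplicates.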

[2] = compound: CC1=C(C=C(C=C1)NC(=O)C2=CC(=CC=C2)N(C)C)NC(=O)C3=CC=C(C=C3)O
Method in brief: as §1

[3] = compound: CC1=CC=C(C=C1)SC2=C3C=C(SC3=CN=C2)C(=O)N
Method in brief: as §1

[4] = compound: CC1=NC(=CC=C1)C2=C(N=C(N2)C(C)(C)C)C3=CC4=NC=CN=C4C=C3
Method in brief: as §1

Nexturastat A = compound: CCCCN(Cc1ccc(C(=O)NO)cc1)C(=O)Nc1ccccc1 [Nexturastat A]
Method in brief: as §1

vemurafenib = compound: CCCS(=O)(=O)Nc1ccc(F)c(C(=O)c2c[nH]c3ncc(-c4ccc(Cl)cc4)cc23)c1F [vemurafenib]
Method in brief: as §1

[5] = compound: CCCS(=O)(=O)Nc1ccc(F)c(C(=O)c2c[nH]c3ncc(Cl)cc23)c1F
Method in brief: as §1

[6] = compound: CCCc1cc(C)[nH]c(=O)c1CNC(=O)c1cc(-c2ccnc(N3CCN(C)CC3)c2)cc2c1cnn2C(C)C
Method in brief: as §1

givinostat = compound: CCN(CC)Cc1ccc2cc(COC(=O)Nc3ccc(C(=O)NO)cc3)ccc2c1 [givinostat]
Method in brief: as §1

barasertib = compound: CCN(CCCOc1ccc2c(Nc3cc(CC(=O)Nc4cccc(F)c4)[nH]n3)ncnc2c1)CCOP(=O)(O)O [barasertib]
Method in brief: as §1

[7] = compound: CC[C@@H]1C(=O)N(C)c2cnc(Nc3ccc(C(=O)NC4CCN(C)CC4)cc3OC)nc2N1C1CCCC1
Method in brief: as §1

volasertib = compound: CC[C@@H]1C(=O)N(C)c2cnc(Nc3ccc(C(=O)N[C@H]4CC[C@H](N5CCN(CC6CC6)CC5)CC4)cc3OC)nc2N1C(C)C [volasertib]
Method in brief: as §1

[8] = compound: CC[C@H](C)N1C=C(C2=C(C=C(C=C21)C3=CN=C(C=C3)N4CCNCC4)C(=O)NCC5=C(C=C(NC5=O)C)C)C
Method in brief: as §1

epoxomicin = compound: CC[C@H](C)[C@@H](C(=O)N[C@@H]([C@@H](C)O)C(=O)N[C@@H](CC(C)C)C(=O)[C@]1(CO1)C)NC(=O)[C@H]([C@@H](C)CC)N(C)C(=O)C [epoxomicin]
Method in brief: as §1

[9] = compound: CCn1c(C(=O)N(C2CC2)C2CC2)cc2c3c(ncn3C)c(Nc3cc(C)n(C)n3)nc21
Method in brief: as §1

[10] = compound: CCn1cc(-c2ccnc3[nH]c(-c4cccc(CN(C)C)c4)cc23)c(-c2ccc(NC(=O)N(C)C)cc2)n1
Method in brief: as §1

[11] = compound: CN(C)CC(=O)Nc1ccc2[nH]c(=O)c3ccccc3c2c1
Method in brief: as §1

rosiglitazone = compound: CN(CCOC1=CC=C(C=C1)C[C@H]2C(=O)NC(=O)S2)C3=CC=CC=N3 (racemic) [rosiglitazone]
Method in brief: as §1

[12] = compound: CN1C2=C(C3=C1C(=O)N(N=C3)CC4=CC(=CC=C4)N)SC(=C2)S(=O)C
Method in brief: as §1

[13] = compound: CN1CCC(CNc2ccc3ncc(-c4cccc(OC(F)(F)F)c4)n3n2)CC1
Method in brief: as §1

Sequence of UniProt O60361 (O60361 whole entry, looked up): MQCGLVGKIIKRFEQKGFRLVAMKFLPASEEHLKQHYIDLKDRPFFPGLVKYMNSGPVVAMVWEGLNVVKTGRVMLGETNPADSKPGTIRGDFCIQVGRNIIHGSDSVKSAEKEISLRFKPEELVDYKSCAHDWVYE
Sequence of UniProt P0C024 (P0C024 whole entry, looked up): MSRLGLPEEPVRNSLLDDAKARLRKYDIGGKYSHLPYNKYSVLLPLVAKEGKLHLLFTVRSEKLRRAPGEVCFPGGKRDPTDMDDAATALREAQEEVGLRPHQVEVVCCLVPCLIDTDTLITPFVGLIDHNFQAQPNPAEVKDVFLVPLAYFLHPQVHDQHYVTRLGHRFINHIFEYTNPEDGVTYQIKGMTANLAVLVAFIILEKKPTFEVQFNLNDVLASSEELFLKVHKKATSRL
Sequence of UniProt Q99549 (Q99549 whole entry, looked up): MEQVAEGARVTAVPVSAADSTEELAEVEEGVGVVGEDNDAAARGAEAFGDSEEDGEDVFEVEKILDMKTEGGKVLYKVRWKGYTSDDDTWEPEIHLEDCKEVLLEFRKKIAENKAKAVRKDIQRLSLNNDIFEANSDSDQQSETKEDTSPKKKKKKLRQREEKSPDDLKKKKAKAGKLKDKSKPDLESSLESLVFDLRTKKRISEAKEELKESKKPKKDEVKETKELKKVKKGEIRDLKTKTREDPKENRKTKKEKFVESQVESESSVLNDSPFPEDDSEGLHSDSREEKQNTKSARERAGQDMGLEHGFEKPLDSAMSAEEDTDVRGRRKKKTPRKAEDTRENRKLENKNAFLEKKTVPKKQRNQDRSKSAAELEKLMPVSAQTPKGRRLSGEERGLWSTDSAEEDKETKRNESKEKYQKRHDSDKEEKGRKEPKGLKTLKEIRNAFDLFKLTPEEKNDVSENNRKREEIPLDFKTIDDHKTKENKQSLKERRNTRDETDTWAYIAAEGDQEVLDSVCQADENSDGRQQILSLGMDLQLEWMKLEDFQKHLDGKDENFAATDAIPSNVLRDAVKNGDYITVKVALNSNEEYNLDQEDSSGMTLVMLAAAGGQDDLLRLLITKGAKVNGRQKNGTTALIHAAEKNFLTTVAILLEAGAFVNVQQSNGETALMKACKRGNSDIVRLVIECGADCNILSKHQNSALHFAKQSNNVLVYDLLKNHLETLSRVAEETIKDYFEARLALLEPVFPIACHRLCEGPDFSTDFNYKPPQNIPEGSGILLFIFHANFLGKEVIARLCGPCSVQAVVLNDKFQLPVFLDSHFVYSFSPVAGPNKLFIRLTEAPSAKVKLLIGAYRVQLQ
Sequence of UniProt Q9H019 (Q9H019 whole entry, looked up): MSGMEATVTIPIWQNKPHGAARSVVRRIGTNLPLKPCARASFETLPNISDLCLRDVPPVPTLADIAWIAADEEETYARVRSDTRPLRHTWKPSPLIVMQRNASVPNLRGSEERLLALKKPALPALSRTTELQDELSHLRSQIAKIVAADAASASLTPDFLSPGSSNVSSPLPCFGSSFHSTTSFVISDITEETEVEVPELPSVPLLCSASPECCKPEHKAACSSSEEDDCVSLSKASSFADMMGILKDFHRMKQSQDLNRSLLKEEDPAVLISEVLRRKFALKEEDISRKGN
Sequence of UniProt Q86UD1 (Q86UD1 whole entry, looked up): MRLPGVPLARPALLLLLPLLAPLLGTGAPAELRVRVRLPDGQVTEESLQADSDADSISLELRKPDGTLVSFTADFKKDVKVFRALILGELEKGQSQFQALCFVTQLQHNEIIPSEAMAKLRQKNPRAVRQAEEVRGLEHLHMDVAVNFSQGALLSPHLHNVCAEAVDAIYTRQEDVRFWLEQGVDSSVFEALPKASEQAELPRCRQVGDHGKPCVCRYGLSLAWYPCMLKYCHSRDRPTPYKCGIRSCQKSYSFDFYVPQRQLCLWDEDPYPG
Sequence of UniProt Q96T76 (Q96T76 whole entry, looked up): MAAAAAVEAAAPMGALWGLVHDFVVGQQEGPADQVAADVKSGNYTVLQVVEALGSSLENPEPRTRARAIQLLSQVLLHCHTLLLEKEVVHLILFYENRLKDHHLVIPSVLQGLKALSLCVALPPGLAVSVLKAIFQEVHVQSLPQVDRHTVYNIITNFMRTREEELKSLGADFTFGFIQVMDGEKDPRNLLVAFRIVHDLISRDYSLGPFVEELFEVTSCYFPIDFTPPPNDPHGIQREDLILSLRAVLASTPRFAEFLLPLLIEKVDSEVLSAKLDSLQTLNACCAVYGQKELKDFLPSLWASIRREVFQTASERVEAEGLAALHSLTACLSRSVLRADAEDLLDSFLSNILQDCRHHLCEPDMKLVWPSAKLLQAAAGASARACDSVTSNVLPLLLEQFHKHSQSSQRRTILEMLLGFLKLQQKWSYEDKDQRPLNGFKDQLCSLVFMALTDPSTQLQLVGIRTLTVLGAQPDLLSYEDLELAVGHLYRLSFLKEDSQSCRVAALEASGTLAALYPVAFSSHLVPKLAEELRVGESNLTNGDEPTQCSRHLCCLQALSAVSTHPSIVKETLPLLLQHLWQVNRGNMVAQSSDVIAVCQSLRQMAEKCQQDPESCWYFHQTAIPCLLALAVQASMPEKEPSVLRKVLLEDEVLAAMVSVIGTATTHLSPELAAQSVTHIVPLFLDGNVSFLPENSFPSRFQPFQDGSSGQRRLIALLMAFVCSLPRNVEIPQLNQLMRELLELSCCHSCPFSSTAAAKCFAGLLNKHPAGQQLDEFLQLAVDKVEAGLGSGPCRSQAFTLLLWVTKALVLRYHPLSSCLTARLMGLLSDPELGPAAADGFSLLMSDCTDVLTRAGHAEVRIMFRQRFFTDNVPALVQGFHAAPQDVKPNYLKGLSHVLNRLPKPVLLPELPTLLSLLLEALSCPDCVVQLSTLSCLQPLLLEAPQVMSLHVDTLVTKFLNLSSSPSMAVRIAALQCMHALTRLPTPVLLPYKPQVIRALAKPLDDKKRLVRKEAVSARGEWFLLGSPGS
Sequence of UniProt P22059 (P22059 whole entry, looked up): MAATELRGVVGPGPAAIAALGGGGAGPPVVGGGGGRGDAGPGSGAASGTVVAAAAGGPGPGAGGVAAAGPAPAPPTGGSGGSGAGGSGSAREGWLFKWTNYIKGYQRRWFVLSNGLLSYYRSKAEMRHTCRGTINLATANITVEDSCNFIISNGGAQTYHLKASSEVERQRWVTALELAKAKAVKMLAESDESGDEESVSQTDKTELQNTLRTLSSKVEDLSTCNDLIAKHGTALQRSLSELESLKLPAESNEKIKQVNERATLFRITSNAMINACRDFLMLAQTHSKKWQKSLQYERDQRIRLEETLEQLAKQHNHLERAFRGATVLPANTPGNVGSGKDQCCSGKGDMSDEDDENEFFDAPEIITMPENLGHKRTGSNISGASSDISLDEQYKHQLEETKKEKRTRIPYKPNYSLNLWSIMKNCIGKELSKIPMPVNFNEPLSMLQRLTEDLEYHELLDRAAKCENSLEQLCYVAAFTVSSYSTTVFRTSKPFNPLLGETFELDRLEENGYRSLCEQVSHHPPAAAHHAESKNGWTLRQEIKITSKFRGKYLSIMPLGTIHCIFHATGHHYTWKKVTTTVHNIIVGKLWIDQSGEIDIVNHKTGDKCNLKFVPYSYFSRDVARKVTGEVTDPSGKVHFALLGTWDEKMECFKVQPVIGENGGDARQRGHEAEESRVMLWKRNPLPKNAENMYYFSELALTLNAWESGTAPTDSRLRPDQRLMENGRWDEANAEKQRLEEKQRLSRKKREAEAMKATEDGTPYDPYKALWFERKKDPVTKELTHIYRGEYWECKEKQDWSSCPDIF
Sequence of UniProt Q16621 (Q16621 whole entry, looked up): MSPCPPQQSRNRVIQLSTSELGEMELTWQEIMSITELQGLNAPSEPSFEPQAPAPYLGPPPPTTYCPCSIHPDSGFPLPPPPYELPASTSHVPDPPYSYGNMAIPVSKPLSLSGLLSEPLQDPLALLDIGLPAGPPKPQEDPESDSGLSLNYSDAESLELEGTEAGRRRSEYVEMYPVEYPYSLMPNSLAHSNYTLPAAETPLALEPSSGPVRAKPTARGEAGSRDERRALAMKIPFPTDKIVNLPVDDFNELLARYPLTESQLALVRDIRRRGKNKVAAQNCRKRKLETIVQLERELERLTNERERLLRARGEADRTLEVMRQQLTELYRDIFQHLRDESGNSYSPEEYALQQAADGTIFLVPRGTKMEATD
Sequence of UniProt Q9Y605 (Q9Y605 whole entry, looked up): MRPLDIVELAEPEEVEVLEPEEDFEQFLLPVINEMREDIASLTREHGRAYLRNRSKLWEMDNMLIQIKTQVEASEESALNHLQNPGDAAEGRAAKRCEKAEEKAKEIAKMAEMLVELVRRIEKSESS
Sequence of UniProt Q5VVJ2 (Q5VVJ2 whole entry, looked up): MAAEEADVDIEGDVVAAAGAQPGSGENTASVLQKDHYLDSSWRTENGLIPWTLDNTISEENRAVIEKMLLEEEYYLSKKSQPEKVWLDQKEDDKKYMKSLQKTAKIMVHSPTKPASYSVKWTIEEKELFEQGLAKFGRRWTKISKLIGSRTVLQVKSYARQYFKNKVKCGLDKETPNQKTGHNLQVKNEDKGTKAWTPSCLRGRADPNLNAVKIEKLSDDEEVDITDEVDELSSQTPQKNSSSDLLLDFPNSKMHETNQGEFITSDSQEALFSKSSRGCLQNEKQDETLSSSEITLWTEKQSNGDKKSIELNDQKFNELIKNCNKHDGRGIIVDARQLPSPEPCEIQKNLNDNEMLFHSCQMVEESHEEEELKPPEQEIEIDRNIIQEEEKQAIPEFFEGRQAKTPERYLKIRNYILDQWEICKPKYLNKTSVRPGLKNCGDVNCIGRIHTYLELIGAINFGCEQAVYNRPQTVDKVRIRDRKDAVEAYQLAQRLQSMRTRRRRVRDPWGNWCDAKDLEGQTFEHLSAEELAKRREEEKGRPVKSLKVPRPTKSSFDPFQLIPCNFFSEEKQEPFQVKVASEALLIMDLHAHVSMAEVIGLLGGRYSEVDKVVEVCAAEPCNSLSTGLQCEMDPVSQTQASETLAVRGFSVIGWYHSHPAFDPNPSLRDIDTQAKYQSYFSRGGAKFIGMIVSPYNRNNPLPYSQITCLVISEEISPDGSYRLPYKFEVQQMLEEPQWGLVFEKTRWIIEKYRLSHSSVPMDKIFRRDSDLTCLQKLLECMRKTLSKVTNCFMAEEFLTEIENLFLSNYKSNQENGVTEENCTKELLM

| Target | log2 fold change [1] | log2 fold change [2] | log2 fold change [3] | log2 fold change [4] | log2 fold change (Nexturastat A) | log2 fold change (vemurafenib) | log2 fold change [5] | log2 fold change [6] | log2 fold change (givinostat) | log2 fold change (barasertib) | log2 fold change [7] | log2 fold change (volasertib) | log2 fold change [8] | log2 fold change (epoxomicin) | log2 fold change [9] | log2 fold change [10] | log2 fold change [11] | log2 fold change (rosiglitazone) | log2 fold change [12] | log2 fold change [13] |
| --- | --- | --- | --- | --- | --- | --- | --- | --- | --- | --- | --- | --- | --- | --- | --- | --- | --- | --- | --- | --- |
| NFE2 (UniProt Q16621) | -0.09 | 0.064 | 0.017 | 0.034 | 0.044 | -0.087 | 0.043 | -0.009 | 0.087 | -0.003 | -0.136 | -0.227 | 0.018 | 0.173 | 0.012 | 0.084 | 0.273 | 0 | -0.015 | -0.145 |
| OSBP (UniProt P22059) | 0.098 | -0.011 | -0.028 | 0.022 | -0.073 | 0.015 | 0.027 | -0.003 | -0.052 | -0.001 | 0.056 | 0.377 (active) | 0.032 | 0.053 | -0.101 | -0.087 | 0.013 | 0.038 | -0.064 | 0.061 |
| MMS19 isoform 8 (UniProt Q96T76) | -0.022 | -0.029 | 0 | 0.067 | 0.051 | 0.047 | 0.1 | 0.061 | -0.061 | 0.063 | -0.102 | -0.43 (active) | 0.075 | 0.013 | -0.009 | -0.052 | 0.11 | 0.076 | 0.051 | -0.085 |
| MRPS15 (UniProt P82914) | 0.04 | -0.026 | -0.017 | -0.022 | 0.058 | -0.037 | 0.062 | 0.023 | 0.027 | 0.004 | -0.021 | -0.048 | 0.163 | -0.007 | -0.084 | -0.115 | -0.01 | 0.032 | 0.049 | 0.042 |
| NIBAN1 (UniProt Q9BZQ8) | 0.05 | -0.036 | 0.102 | 0.01 | 0.077 | 0.046 | 0.083 | 0.039 | 0.05 | 0.063 | -0.16 | -0.428 (active) | 0.073 | 0.066 | -0.039 | -0.085 | 0.022 | 0.055 | 0.04 | -0.208 |
| NUDT7 (UniProt P0C024) | 0.016 | -0.021 |  | 0.197 | 0.014 |  |  |  | 0.017 | 0.666 (active) |  |  | 0.187 | -0.067 | 0.058 | -0.055 |  | 0.038 |  | 0.322 |
| MTHFD1, A0A384N5Y3 | 0.036 | -0.107 | -0.055 |  | 0.013 | 0.088 | 0.058 | -0.035 |  | 0.044 | -0.152 | -0.011 | 0.065 | 0.002 |  | -0.113 | 0.045 | 0.023 | -0.084 | -0.081 |
| MRPS16 (UniProt Q9Y3D3) | 0.055 | -0.052 | 0.006 | 0.132 | 0.124 | -0.014 | 0.062 | 0.032 | 0.031 | -0.084 | 0.012 | -0.088 | 0.018 | 0.041 | 0.047 | -0.116 | 0.046 | -0.071 |  | 0.052 |
| MYSM1 (UniProt Q5VVJ2) | 0.067 | -0.298 |  | 0.006 |  |  |  |  |  | -0.114 | -0.17 |  |  |  |  |  |  | 0.157 |  |  |
| OAF (UniProt Q86UD1) | -0.005 | -0.119 |  |  |  |  |  | -0.346 | -0.071 |  |  |  |  |  | -0.087 |  |  |  |  |  |
| NA, A0A2R8Y3M9 | -0.126 | 0.546 | 0.225 | 0.178 |  |  | -0.086 |  |  | -0.138 |  | -0.134 | 0.014 |  |  | -0.015 |  | 0.117 | 0.376 | 0.005 |
| MTFR1L (UniProt Q9H019) | 0.082 | -0.006 | 0.008 | -0.122 | -0.027 | 0.048 | 0.116 |  | 0.031 | -0.026 |  | -0.586 (active) | 0.036 | 0.023 | -0.145 | -0.186 | 0.08 | -0.019 | 0.013 | -0.296 |
| NFYB (UniProt P25208) | -0.012 | -0.118 | -0.023 | 0.025 |  | 0.026 | 0.025 | 0.044 | -0.012 | 0.049 | 0.008 | 0.019 | -0.029 |  | -0.007 | -0.055 | -0.011 | -0.054 | 0.031 | 0.085 |
| ORC5 (UniProt O43913) | -0.193 | -0.089 | 0 | -0.038 |  | 0.058 | 0.058 | 0.058 | -0.009 | 0.025 | -0.196 | -0.42 | 0.074 |  | -0.071 | -0.103 | 0.105 | 0.084 | -0.029 | -0.203 |
| NME2P1 (UniProt O60361) | 0.06 | 0.017 | 0.065 | 0.004 | -0.164 | 0.038 | -0.043 | -0.102 | 0.09 | 0.12 | 0.117 | 0.03 | -0.177 | 0.033 | -0.162 | 0.198 | -0.021 | 0.166 |  | -0.074 |
| MRPS33 (UniProt Q9Y291) | 0.075 | -0.078 | -0.025 | -0.004 | 0.098 | 0.023 | 0.073 | -0.042 | 0.043 | -0.015 | 0.016 | 0.025 | 0.057 | -0.012 | 0 | -0.011 | -0.01 | -0.007 | -0.001 | 0.017 |
| MRFAP1 (UniProt Q9Y605) | -0.073 | -0.011 | 0.101 | -0.045 |  | -0.148 | 0.046 | 0.009 | 0.017 | 0.036 | -0.107 | -0.386 | 0 |  | 0.029 | 0.022 | 0.242 | 0.048 | -0.08 | -0.032 |
| NAT14 (UniProt Q8WUY8) | 0.012 | -0.054 | 0.011 | 0.031 | 0.227 | 0.054 | -0.051 | -0.103 | -0.043 | 0.027 | -0.192 | -0.261 | 0.063 | -0.024 | 0.064 |  | 0.077 | 0.095 | -0.107 |  |
| MPHOSPH8 isoform 2 (UniProt Q99549) | -0.159 | 0.179 | -0.159 | -0.022 | -0.013 | -0.02 | -0.1 | -0.002 |  |  |  | 0.012 |  | 0.16 |  |  | -0.093 |  | 0.058 |  |
